Source: PubChem
NS3h inh CB: blocks HCV NS3 helicase binding to DNA. NS3h Cy5-dT15 DNA binding, fluorescence polarization. inhibition, % at 100 µM. 16,000 tested, 1.6% active;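 active = inhibition above the average over every tested compound plus 3 SD, cut at about 40% in these data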
Cy5 interf NS3h: counter-screen for HCV NS3 helicase inhibitors: fluorescence interference; Cy5-dT15 DNA with NS3h; actives lie on both sides; signal over control mean, under 1 quenches; fluorescence interference ratio at 100 µM; 16,000 tested, 6% active;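 active = compound fluorescence over control fluorescence at most 0.8, a quencher, or at least a set upper limit, an enhancer; inactive = ratio between 0.8 and the set upper limit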
* hit, by the source's call. Rows were chosen to be rich in hits. Some 7.6% of all compounds tested hit in one or more screens of this group.

SMILES | NS3h inh CB | Cy5 interf NS3h
CC(=O)Nc1ccccc1NC(=O)c1ccc(F)cc1 | 8 | 0.93
Cc1ccc(N2C(=O)NC(=O)/C(=C\c3ccc(OCc4cccc(C(=O)O)c4)cc3)C2=O)cc1 | 52* | 1
Cc1cc(C)cc(-n2c(C)cc(/C=C3\NC(=O)NC3=O)c2C)c1 | -12 | 0.98
Cc1ccc(-c2cc(NC(=O)c3ccc(Cl)cc3Cl)n[nH]2)cc1 | -3 | 0.82
Cc1ccc(-c2cc(NC(=O)c3ccc(F)cc3)n[nH]2)cc1 | 13 | 1
Cc1cc(C)c(/C=N\O)c(C)c1/C=N\O | -1 | 0.69*
CN1C(=O)C(=Cc2ccccc2OCc2ccc([N+](=O)[O-])cc2)C(=O)N(C)C1=O | 33 | 0.58*
O=C1C(=O)N(Cc2ccccc2)C(c2ccccc2)C1=C(O)c1ccccc1 (stereo not given) | 0 | 1
CC1CCN(c2cccc3c2C(=O)c2ccccc2C3=O)CC1 | 8 | 1
O=C(COc1ccc(Cl)cc1)Nc1nc(-c2ccc(Cl)cc2)cs1 | 13 | 0.93
CCOc1ccc(NC(=O)CN(c2ccc(C)cc2)S(=O)(=O)c2ccc(OCC)cc2)cc1 | -12 | 1
CCN(CC)CCN1C(=O)C(O)=C(C(=O)/C=C/c2ccccc2)C1c1ccc(OC)cc1 (stereo not given) | 26 | 1.2*
O=C(Nc1cccc(Cl)c1Cl)c1cc2nc(-c3ccc([N+](=O)[O-])cc3)cc(C(F)(F)F)n2n1 | 10 | 0.79*
Cc1ccc(N2C(=O)CC(NCc3cccc(C(F)(F)F)c3)C2=O)cc1 (stereo not given) | 18 | 1.2*
COc1ccc2c(c1)C(NC(=O)C(F)(F)F)CC2=O (stereo not given) | -2 | 0.62*
CCC(=O)Nc1sc2c(c1C(=O)Nc1cccc3ccccc13)CCCCC2 | -1 | 0.99
O=C1OC(c2ccccc2F)=N/C1=C\c1ccc(Br)cc1 | 4 | 1.1
COc1ccc(N(CC(=O)Nc2ccc(Br)cc2)S(=O)(=O)c2ccc(OC)c(OC)c2)cc1 | 10 | 0.7*
CCOc1cccc(-c2nc3cc(C)ccc3o2)c1 | 0 | 1.1
CCOC(=O)c1c(-c2ccccc2)csc1NC(=O)c1ccccc1I | 0 | 1.1
O=C(COc1ccccc1[N+](=O)[O-])Nc1ccc2oc(-c3ccccc3Br)nc2c1 | -20 | 1.1
CN(C)CCCNC(=O)/C=C/c1ccc(Cl)cc1 | -12 | 0.96
COc1ccc(C2(CNC(=O)CC(c3ccccc3)c3ccccc3O)CCOCC2)cc1OC (stereo not given) | 6 | 0.91
CCC(C)NS(=O)(=O)c1ccc(Br)cc1 (stereo not given) | 4 | 0.96
Cc1ccccc1NC(=O)c1c(N)sc2c1CCCC2 | -4 | 0.92
SMILES | NS3h inh CB | Cy5 interf NS3h
CCOc1ccc2ccc(OCC)c(/C=C3/SC(=S)NC3=O)c2c1 | -2 | 1
Cc1ccc(C(=O)Nc2ccc(I)cc2)cc1[N+](=O)[O-] | 14 | 1.1
O=c1[nH]c(=O)n(Cc2ccc(F)cc2)c(O)c1C=C1C=Nc2ccccc21 | -44 | 0.8*
COc1ccc(S(=O)(=O)N2CCSC2c2ccccc2Cl)cc1 (stereo not given) | 6 | 1
CC(=O)ON=C1c2cc(S(=O)(=O)N(C)C)ccc2-c2ccc(S(=O)(=O)N(C)C)cc21 | 13 | 0.61*
COc1cc(/C=C2\SC(=S)N(CC(C)C)C2=O)ccc1O | 17 | 0.8*
CC(=O)OCCCN1C(=O)c2ccc(S(=O)(=O)c3ccc4c(c3)C(=O)N(CCCOC(C)=O)C4=O)cc2C1=O | 3 | 1
COc1ccc(/C(C)=N\N=C2/NC(=O)C(CC(=O)Nc3cc(Cl)ccc3Cl)S2)cc1 (stereo not given) | 10 | 1.2*
N/C(=N/OC(=O)c1ccccc1F)c1ccc([N+](=O)[O-])cc1 | -6 | 0.78*
O=S(=O)(O)c1c(O)cnc2ccccc12 | 0 | 1.1
O=C1NC(=S)N/C1=C/c1ccc(O)c(Cl)c1 | -4 | 0.98
CCC(=O)Oc1cc2oc(CC)c(-c3nc(C)cs3)c(=O)c2cc1CC | 18 | 0.91
CCNC(=O)CC1S/C(=N/N=C\C=C\c2ccccc2)NC1=O (stereo not given) | 6 | 1.2
COc1ccc(Cl)cc1C(=O)N(Cc1ccccc1)C(C)C | 10 | 0.97
CC1CC(N(C(=O)c2ccco2)c2ccccc2)c2ccccc2N1 (stereo not given) | 26 | 1.1
CCCC(=O)Nc1ccc(N2CCN(C(C)=O)CC2)cc1 | 0 | 1.1
COc1ccc(C(=O)OCCCN2C(=O)c3ccccc3C2=O)cc1 | 9 | 0.62*
COc1ccc(NC(=O)c2ccc(Cl)cc2)cc1Cl | -2 | 1
COc1ccc(Cl)cc1N1C(=O)C2C(c3ccc(Cl)cc3)OC3(C(=O)c4ccccc4C3=O)C2C1=O (stereo not given) | 9 | 0.97
COc1ccc(C(=O)CSc2nc3ccccc3c(=O)[nH]2)cc1 | 1 | 1.1
Cc1ccc(-c2cc(C(F)(F)F)n3nc(C(=O)OC(C)C)cc3n2)cc1 | 4 | 0.98
COc1ccc(C(=O)CSc2nnc(Sc3nc4ccccc4[nH]3)o2)cc1 | 10 | 0.54*
O=C(CCc1ccccc1)Nc1cc(Cl)c(Cl)cc1Cl | 13 | 1
CCOc1ccc(NC(=O)C(=O)Nc2cccc(C(F)(F)F)c2)cc1 | -4 | 0.98
COc1ccc(NC(=O)CSc2nc3ccc(N4C(=O)c5ccccc5C4=O)cc3s2)c([N+](=O)[O-])c1 | 14 | 0.73*
SMILES | NS3h inh CB | Cy5 interf NS3h
CCOc1ccc2nc(SCC(=O)Nc3cccc(C)c3)sc2c1 | 3 | 0.61*
CSc1ccc(S(=O)(=O)N(CC(=O)Nc2ccc(C)cc2)c2ccc(C)cc2)cc1 | 22 | 0.68*
Cc1ccc(N2C(=O)NC(=O)/C(=C\c3ccc(Cl)cc3)C2=O)cc1 | 14 | 1
CCCC(=O)Nc1ccc(N2CCOCC2)cc1 | 3 | 0.74*
NC(=O)CN(c1ccc(F)cc1)S(=O)(=O)c1ccccc1 | 2 | 0.99
CCOc1ccccc1N(CC(=O)NCC1CCCO1)S(=O)(=O)c1ccccc1 (stereo not given) | 4 | 1
O=C(O/N=C(\c1ccccc1)c1ccncc1)c1ccc(Br)cc1 | 25 | 0.66*
COc1ccc(N=C(C)C2=C(O)CSC2=O)cc1 | 7 | 1.1
CCc1ccccc1NC(=O)/C=C/c1ccccc1 | 26 | 1
COc1ccc2nc(SCC(=O)NCc3ccccc3)[nH]c2c1 | 6 | 1
O=C(c1cc(Cl)ccc1Cl)N(Cc1ccccc1)c1ccccn1 | 8 | 0.62*
O=P(O)(O)CP(=O)(c1ccccc1)c1ccccc1 | 7 | 0.76*
O=C(O)c1cccc(C(=O)O)c1N(c1ccccc1)c1ccccc1 | 3 | 1
CC(=O)c1ccc(-n2c(C)ccc2C)cc1 | 0 | 1.1
Cc1c(Cl)cccc1NC(=O)Cn1cnc([N+](=O)[O-])n1 | 5 | 1.1
COc1cc(/C=C2/SC(=S)N(C)C2=O)cc(Cl)c1OCc1ccccc1Cl | -7 | 0.96
CN(CCOC(=O)C(C)(c1ccccc1)c1ccccc1)C(C)(C)C | 6 | 0.76*
Nc1ccc(Oc2ccc(N)c(N)c2)cc1 | -10 | 0.19*
CC(=O)Oc1ccc(-c2cccc(C(=O)NC(CO)C(O)c3ccc([N+](=O)[O-])cc3)c2)cc1 (stereo not given) | 1 | 0.99
C/C(=N/N=C1\NC(=O)C(CC(=O)Nc2ccc(Cl)cc2Cl)S1)c1ccc(F)cc1 (stereo not given) | -17 | 1.2*
